CtBP-E1A inh: qHTS Assay for Inhibitors of the CtBP/E1A Interaction. CtBP / adenovirus E1A interaction (AlphaScreen). AlphaScreen GST-E1A/His-CtBP binding, 1536-well; stronger effect = lower value. actives 0.49% (n = 340,000). activity change, % (test concentration not listed). AID 651724, 2012; in the data active = activity change below about -65%; inconclusive = mostly about -30% to -63%; note: % is set by controls: 0 for no effect and ±100 for the full control effect
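Steps: dispense buffer (Tris pH 8.0, NaCl 300 mM, TCEP 1 mM, BSA, Tween 20); add 5X protein mix (GST-E1A, His-CtBP, 125 nM each); pin 23 nL compound; 2 h at 37 °C, dark; add 5X beads (50 ug/mL); 1 h; read.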
Six1-Eya2 inh: qHTS Assay for Inhibitors of the Six1/Eya2 Interaction. AlphaScreen GST-Six1/His-Eya2 binding, biochemical; stronger effect = lower value. actives 0.56% (n = 360,000). activity change, % (test concentration not listed). AID 651725, 2012; in the data active = activity change below about -65%; inconclusive = mostly about -30% to -63%; note: % is set by controls: 0 for no effect and ±100 for the full control effect
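GST-Six1 + His-Eya2 (5X stock: 250/500 nM); Tris pH 8.0, 300 mM NaCl, 0.05% BSA, 0.02% Tween 20; GSH donor/Ni acceptor beads; 1 h 37 °C dark; AlphaScreen readout.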
HP1b binding inh: HTS for Inhibitors of HP1-beta Chromodomain Interactions with Methylated Histone Tails. Chromobox protein homolog 1 (Homo sapiens), P83916. AlphaScreen HP1-beta / biotin-H3K9me3 peptide binding. Potency, µM (series often up to 114 µM), for the others: top-dose activity change, negative = inhibition, usual class: inhibitors. actives 0.56% (n = 390,000). AID 540317, 2011; note: potency is the fitted concentration of half-maximal effect; nearly all actives have a fitted effect of over 70% in size
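AlphaScreen: HP1-beta (50 nM) preformed 30 min with biotin-H3(1-18)K9me3 peptide (50 nM) in PBS pH 7.4, 0.01% Tween-20. Compound added for 30 min at RT, then streptavidin donor/nickel chelate acceptor beads (10 ug/mL) for 30 min.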
G9a block: qHTS Assay for Inhibitors of Histone Lysine Methyltransferase G9a | Histone-lysine N-methyltransferase EHMT2 (Homo sapiens), Q96KQ7 | G9a H3K9 monomethylation, AlphaScreen, 2 h | Potency, µM (titrated, usually from 102 µM), for the others: top-dose activity, negative = inhibition, most hits filed as inhibitors | actives 8.8% (n = 350,000); note: potency is the fitted concentration of half-maximal effect; % is set by controls: 0 for no effect and ±100 for the full control effect; nearly all actives have a fitted effect of over 75% in size
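Using a bead-based AlphaScreen, monomethylated H3K9 product from 2 h room-temperature reactions (G9a 20 nM, peptide 500 nM, SAM 20 uM) was detected with 0.5 ug/mL rabbit anti-H3K9me1 antibody.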
BAZ2B block: qHTS Assay for Inhibitors of BAZ2B; Bromodomain adjacent to zinc finger domain protein 2B (Homo sapiens), Q9UIF8; AlphaScreen BAZ2B-H3K14Ac peptide displacement; Potency, µM (titrated, usually from 114 µM), for the others: at the highest dose activity change, negative = inhibition, hits mostly inhibitors; actives 4.4% (n = 360,000); AID 504333, 2011; note: potency is the fitted concentration of half-maximal effect; % is set by controls: 0 for no effect and ±100 for the full control effect; nearly all actives have a fitted effect of over 60% in size
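Complex of BAZ2B and biotin-H3K14Ac (50 nM apiece) forms over 30 min at RT, then faces library compounds up to 110 uM for another 30 min; AlphaScreen beads added, 20 min dark incubation, luminescence read.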
JMJD2A Tudor inh: qHTS Assay for Inhibitors of JMJD2A-Tudor Domain. actives 4.4% (n = 390,000). AlphaScreen JMJD2A-Tudor / H3K4me3 peptide binding. AID 504339, 2011. Potency, µM (highest dose often 114 µM), without a hit: top-dose activity change, negative = inhibition, usual class: inhibitors. Lysine-specific demethylase 4A (Homo sapiens), O75164; note: potency is the fitted concentration of half-maximal effect; % is set by controls: 0 for no effect and ±100 for the full control effect; nearly all actives have a fitted effect of over 50% in size
Numbers without * were called inactive; ? = inconclusive; . = no result shown; ! = not confirmed by another sample; [ ] = another dose, or the depositor's remark. A selection: hits, their analogues and other compounds. The true share with any hit is near 10%. Unless noted, calls come from the whole dose curve; as a rule, active = well fitted inhibition curve with a large enough effect; inconclusive = small, poorly fitted or top-dose-only effect; inactive = no such curve, though single readings can be large or run the other way.

SMILES	CtBP-E1A inh	Six1-Eya2 inh	HP1b binding inh	G9a block	BAZ2B block	JMJD2A Tudor inh
COc1cc(/C=C/C(=O)c2cccc([N+](=O)[O-])c2)cc(OC)c1OC	-3.1	-3.5	-10.6%	?	?	?
CCN(C(=O)CCN1C(=O)S/C(=C\c2ccccc2)C1=O)C1CCS(=O)(=O)C1 (centres undefined)	-3.5	7.4	26.4%	19.7%	-14.2%	-12.9%
Nn1c(CSc2ccccn2)nc2ccccc2c1=O	-1.3	4.9	36.0%	39.8µM*	5.3%	-1.5%
C/C=C\C(=O)Nc1cccc(C2=NOC3(C2)C[C@H](C(N)=O)N(C(=O)/C=C/CC)C3)c1 (some centres undefined)	2.9	-4.5	18.4%	10.3%[59 µM]	3.6%	-17.0%
O=S(=O)(Nc1cccnc1)c1ccccc1	8.9	11.0	19.1%	13.9%[59 µM]	-15.3%	50.1µM*!
COc1ccc(CC(=O)Oc2ccc(Br)cc2F)cc1S(=O)(=O)N1CCOCC1	-6.6	-21.6	2.2%	50.1µM*	7.1%	-12.4%
COc1ccc(CCn2c(=O)[nH]c3cc(C(=O)N4CCN(c5ccccc5)CC4)ccc3c2=O)cc1OC	9.0	-1.8	13.8%	8.9%	-6.4%	-6.7%
CCOC(=O)CC1Sc2ccccc2NC1=S (centres undefined)	3.5	-3.3	14.7%	44.7µM*	-33.2%	-8.2%
CN(C)C(=O)c1cc(C(=O)Cc2ccccc2)c[nH]1	.	3.7	3.9%	-25.9%	-25.6%	-12.8%
CCC(C)n1c(=O)c2sccc2n2c(CCCC(=O)Nc3ccc(F)cc3)nnc12 (centres undefined)	.	.	18.4%	-4.8%[59 µM]	-14.8%	-11.0%
COc1ccccc1N1CCN(C(=O)NC23CC4CC(CC(C4)C2)C3)CC1	.	1.2	24.5%	79.4µM*	-15.5%	-13.8%
COc1ccc2nc(-c3cccc(F)c3)sc2c1	.	.	.	.	.	13.8%
Cc1cnc(C(=O)N2CCc3c([nH]c4ccccc34)C2c2ccc(F)cc2)cn1 (centres undefined)	.	1.6	-7.0%	.	28.2µM*	?
Cc1cccc(Nc2nc(N3CCCCC3)nc(N3CCCCC3)n2)c1	-17.7	-5.9	27.7%	-1.7%[59 µM]	2.8%	6.8%
C=CCC1CCCC(=O)N2CC[C@H](O)C12 (some centres undefined)	5.0	0.9	9.1%	79.4µM*!	-5.4%	-25.0%
COc1ccccc1CNC(=O)CN1N=C(c2ccccc2)CCC1=O	.	.	43.7%	-2.5%[59 µM]	4.2%	-5.5%
CN(C)S(=O)(=O)c1cccc(NC(=O)CCCC2CCCCC2)c1	8.4	0.4	76.8%	.	.	6.5%
O=C(O)C1Cc2ccccc2CN1C(=O)COc1ccc(Cl)cc1Cl (centres undefined)	-5.1	-5.0	12.1%	25.1µM*	-31.1%	-17.2%
Cc1ccc(C(=O)Nc2cccc(C(F)(F)F)c2)cc1NC(=O)c1csc(-c2ccncc2)n1	-7.8	-2.8	26.0%	-34.4%[59 µM]	-31.0%	-26.1%
CCCCC(=O)NC(c1ccc(OC)cc1)c1ccc2cccnc2c1O (centres undefined)	17.5	-6.9	.	.	.	.
O=C(C1Cc2ccccc2CN1C(=O)c1ccccc1)N1CCN(c2ccccc2)CC1 (centres undefined)	0.8	-8.1	-29.1%	.	70.8µM*	?
CCCn1c(N)c(C(=O)COC(=O)COc2ccc(Cl)c(C)c2)c(=O)n(C)c1=O	-2.0	-2.3	30.4%	11.3%	-4.4%	-4.8%
O=C(C1=C(O)C(=O)N(CCN2CCOCC2)C1c1ccc(F)cc1)c1cc2ccccc2o1 (centres undefined)	.	3.0	11.3%[57 µM]	35.5µM*	-24.0%	-25.3%
COc1ccc(S(=O)(=O)NN(C)C(=O)c2nn(-c3ccccc3)ccc2=O)cc1	-0.9	-3.9	14.4%	.	4.9%	-3.4%
CC(Sc1nc(-c2ccccc2)cc(C(F)(F)F)n1)C(=O)Nc1sc2c(c1C#N)CCC2 (centres undefined)	-9.9	-9.7	-22.4%	39.8µM*	-18.1%[57.1 µM]	-23.1%
SMILES	CtBP-E1A inh	Six1-Eya2 inh	HP1b binding inh	G9a block	BAZ2B block	JMJD2A Tudor inh
C=CCc1cccc2cc(C(=O)N3CCN(C(=O)c4ccco4)CC3)c(=O)oc12	-5.7	-10.9	28.1%	44.7µM*	6.4%	-2.8%
CCCCNC(=O)c1sc(=S)n(-c2ccccc2OC)c1N	-9.0	-9.8	?	15.8µM*	-33.8%	-30.1%
Cc1oc2cc([N+](=O)[O-])c(O)c([N+](=O)[O-])c2c1C(=O)c1ccc(Cl)cc1	.	-2.1	?	.	31.6µM*	50.1µM*
COc1ccccc1N1CCN(C2CCN(C(=O)COc3ccccc3)CC2)CC1	-0.8	3.9	4.2%	10µM*	50.1µM*	-17.6%
COc1ccc(-c2csc(NC(=O)Cc3ccccc3F)n2)cc1OC	-9.8	-14.8	-7.2%	?	39.8µM*	?
CCCCN(C)CC(O)Cn1cc(/C=C/C(=O)c2ccc(OCC)cc2)c2ccccc21 (centres undefined)	.	.	?	50.1µM*!	?	50.1µM*
Cc1sc2ncnc(N3CCC(C(=O)Nc4ccc(Cl)c(Cl)c4)CC3)c2c1C	-4.9	-0.8	40.2%	-0.5%[12.7 µM]	1.0%	-5.4%
O=C(c1cc(C2CC2)nn1-c1ccccc1)N1CCN(c2ccc(O)cc2)CC1	-9.7	-16.2	70.8µM*	2.82µM*	?	31.6µM*
O=C(C1CCC(CNS(=O)(=O)c2cccc3cccnc23)CC1)N1CCCC1 (centres undefined)	-0.1	3.6	32.2%	-21.5%	14.6%	-14.5%
Cc1ccc(NC(=O)COC(=O)CCc2c[nH]c3ccccc23)c(C)c1	.	-12.9	13.8%	-11.1%[12.7 µM]	-10.8%	-30.6%
CSc1ccc(CCNS(=O)(=O)c2cc(-c3cc(C)no3)ccc2C)cc1	.	.	34.0%	-19.4%[59 µM]	-2.6%	-8.1%
CCOc1ccccc1NCc1cc(=O)oc2cc(C)ccc12	-6.5	-2.4	-14.9%	44.7µM*	-36.4%	?
C=CCOC(=O)C1=C(C)OC(N)=C(C#N)C1c1ccccc1F (centres undefined)	0.0	11.8	41.6%	-0.5%	-1.5%	-12.3%
